Screens as filed in PubChem BioAssay.
SENP6 inh: SENP6 protease inhibition. actives 1.8% (n = 330,000). Q9GZR1. Recombinant SENP6 catalytic domain, aminoluciferin luminescence. inhibition, % at 10 µM;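 active = inhibition above about 50% at the single tested dose, limit read from the data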;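 also: plate controls were DMSO wells with enzyme for no effect and DMSO wells lacking enzyme for full effect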
Target sequence (Q9GZR1 628-1112 limits assumed): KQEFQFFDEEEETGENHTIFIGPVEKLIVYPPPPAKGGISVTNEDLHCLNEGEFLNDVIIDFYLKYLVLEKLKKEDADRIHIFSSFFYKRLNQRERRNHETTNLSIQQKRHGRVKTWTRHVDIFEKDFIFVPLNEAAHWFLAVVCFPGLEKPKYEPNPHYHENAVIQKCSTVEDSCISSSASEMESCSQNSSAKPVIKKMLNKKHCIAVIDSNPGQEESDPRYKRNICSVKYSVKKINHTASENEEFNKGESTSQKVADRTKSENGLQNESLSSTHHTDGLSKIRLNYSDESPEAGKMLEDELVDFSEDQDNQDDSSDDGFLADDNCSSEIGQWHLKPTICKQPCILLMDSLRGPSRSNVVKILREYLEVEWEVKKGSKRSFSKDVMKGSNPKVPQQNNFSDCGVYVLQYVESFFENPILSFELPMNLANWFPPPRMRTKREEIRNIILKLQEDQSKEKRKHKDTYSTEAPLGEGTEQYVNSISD
TRAIL sens C8: caspase-8 TRAIL sensitization | NB7+C8 cells + TRAIL, ATPlite viability luminescence | inhibition (viability loss, TRAIL sensitization), % at 10 µM | actives 1% (n = 360,000) | AID 624354;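 active = compounds causing at least 50% loss of cell viability in the single-dose screen, relative to plate controls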
SENP8 block-1: inhibitors of human SENP8 protease | Q96LD8 | inhibition, % at 20 µM | recombinant SENP8, Nedd8 substrate fluorescence | actives 0.64% (n = 360,000); in the data active = inhibition mostly above about 40%, no sharp cut-off; inactive = mostly below about 27%
PPC-1+TRAIL kill: PPC-1 cancer cell killing with TRAIL present; PPC-1 cells + TRAIL, ATPLite viability luminescence; cell killing (% activity), % at 4 µM or 5 µM; actives 0.41% (n = 220,000);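 active = cell killing above 50% in the first pass at 4 µM, then a duplicate retest at 5 µM averaging 50% or more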;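 also: plate controls were cells with TRAIL plus DMSO for no effect and medium-only wells lacking cells for full effect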
SENP7 block: blocks the human protease SENP7; Q9BQF6; recombinant SENP7, Z-RLRGG-aminoluciferin luminescence, 40 min; inhibition, % at 5 µM; actives 1.5% (n = 330,000);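 active = inhibition above about 50% at the single test dose, limit read from the data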;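 also: plate controls were DMSO with enzyme for no effect and no enzyme buffer wells for full effect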
SENP8 block-2: blocks the human protease SENP8; Q96LD8; purified SENP8, Z-RLRGG-aminoluciferin cleavage, luminescence; inhibition, % at 10 µM; actives 1.2% (n = 330,000); AID 2540; in the data active = inhibition above about 50%
Numbers without * were called inactive; i = inactive; · = not tested or not shown; ! = not confirmed by another sample. Only some compounds are listed: those with a hit (about 3% of all), similar ones and a draw of the others.

SMILES | SENP6 inh | TRAIL sens C8 | SENP8 block-1 | PPC-1+TRAIL kill | SENP7 block | SENP8 block-2
CC(C)(C)c1ccc(C(O)CCCN2CCC(C(O)(c3ccccc3)c3ccccc3)CC2)cc1 (centres undefined) | -6 | 60* | 9 | 32 | 5 | -1
NC1=NC(=O)/C(=C\c2cccs2)S1 | -26 | 1 | 0 | 11 | -11 | -16
COc1ccccc1-c1noc(-c2ccccc2)n1 | 92* | 15 | 17 | 34 | 93* | 87*
CCC(=O)N1CCCc2cc(S(=O)(=O)N3CCN(c4ccccc4F)CC3)ccc21 | -15 | 83* | 1 | 8 | -9 | -11
O=C(CSc1nnc(NC(=O)c2ccc(F)cc2)s1)NC1CCCC1 | 14 | 63* | -10 | · | 15 | 16
Cc1nc2c(nc1C)C(=O)c1ccccc1C2=O | · | 49 | 65* | · | · | ·
CCOc1ccccc1Nc1ccc(C(=O)O)cc1NC(C)=O | 0 | 5 | -205 | 54* | 3 | -12
c1cncc(-c2nc(-c3ccco3)cs2)c1 | -5 | -5 | -12 | 24 | 2 | -2
O=C(Nc1ccc2[nH]ccc2c1)c1cccs1 | 12 | 63* | 6 | 42 | -1 | 1
CCCCC1SC(N)=NC1=O (centres undefined) | · | -11 | 3 | · | · | ·
O=C(CN(Cc1ccccc1)C(=O)CCl)c1cccc(Br)c1 | -28 | 97* | 20 | · | -10 | -10
O=C(N/N=C/c1ccc(F)cc1)c1cc(-c2ccco2)nc2ccccc12 | -62 | 50* | i | 6 | 2 | 12
CN(C)CCNCCCNc1c2ccccc2nc2cccc([N+](=O)[O-])c12 | · | 61* | -14 | · | · | ·
O=C(CN1C(=O)c2ccccc2S1(=O)=O)c1cccc(Br)c1 | 4 | 49 | 6 | · | -1 | 9
CC(=O)Nc1c(O)[nH]c2ccccc12 | 10 | -46 | 19 | 0 | 3 | -4
Cc1ccccc1N1C(=O)CC(N(O)c2ccccc2)C1=O (centres undefined) | -3 | -12 | 13 | 9 | 0 | 0
CC1CCC(C(C)C)C(OC(=O)Cn2c(-c3ccccc3)[n+](C)c3ccccc32)C1 (centres undefined) | -14 | 58*! | 20 | 24 | -4 | -5
Cc1ccc(OC(C)C(=O)Nc2ncc(Cl)cc2Cl)c([N+](=O)[O-])n1 (centres undefined) | -11 | -2 | -165 | · | -7 | -7
NC(=O)C(CCc1nc2ccccc2[nH]1)NS(=O)(=O)c1ccccc1 (centres undefined) | · | -2 | 22 | · | · | ·
O=C(Cn1ncc(Cl)c(Cl)c1=O)NC(=O)NC1CCCCC1 | -33 | 93* | 10 | · | -2 | -17
CNC(=O)C1CN(C(=O)c2nn(Cc3ccccc3)c(=O)c3ccccc23)c2ccccc2O1 (centres undefined) | · | -3 | 10 | · | · | ·
CCc1ccc(/C=C2\SC(=S)N(CCCC(=O)N3CCN(C)CC3)C2=O)cc1 | · | 87* | 41* | · | · | ·
Cc1cc(N=Nc2c(O)c3ccccc3[nH]c2=O)ccc1N=Nc1ccc(C(=O)N(C)C)cc1 | 9 | 35 | 20 | 20 | 3 | 7
N/C(=N/O)c1nc(N2CCCC2)nc(N(c2ccccc2)c2ccccc2)n1 | -14 | 59* | 6 | 27 | -1 | -1
CC[C@H](C)[C@@H]1NC(=O)[C@@H](CC(C)C)NC(=O)[C@H](C(C)C)NC(=O)[C@H]2CSSC[C@H](NC1=O)C(=O)N2 | · | 94* | 20 | · | · | ·
SMILES | SENP6 inh | TRAIL sens C8 | SENP8 block-1 | PPC-1+TRAIL kill | SENP7 block | SENP8 block-2
Cc1ccc(C(=O)N/N=C\c2ccccc2[N+](=O)[O-])cn1 | · | 52* | 18 | · | · | ·
OCC1OC(n2cnc3c(=S)nc[nH]c32)CC1O (centres undefined) | · | 76* | 7 | · | · | ·
CCOc1cc(-c2c(C#N)c(N)nc3c2CCc2ccccc2-3)ccc1O | 9 | -8 | -405 | 18 | 1 | 6
Cc1cc(=O)[nH]c2sc(C(=O)N3c4ccccc4CC3C)c(N)c12 (centres undefined) | 4 | -9 | 9 | · | 1 | -2
C(=C\c1ccco1)/c1ccc2ccccc2n1 | -3 | -10 | -299 | 0 | 0 | 10
Cc1cccc(/C=N/NC(=O)Cc2ccc(Cl)cc2)c1O | -20 | 23 | -19 | · | -1 | 16
CN(C)c1ncc(C2=C(Cl)C(=O)C(N3CCCC3)=C(Cl)C2=O)s1 | 17 | -6 | 46* | · | 19 | 32
CC(C)(C)CC(=O)Nc1ccc(S(=O)(=O)NC2=NCCCCC2)cc1 | 9 | -4 | 6 | · | -2 | 6
Cc1ccc(C(NC(=O)C(C)C)c2cc([N+](=O)[O-])c3cccnc3c2O)cc1 (centres undefined) | 2 | 43 | 55* | 24 | -5 | 1
NC(=O)c1ccsc1NC(=O)c1ccc(S(=O)(=O)N2CCCC2)cc1 | 30 | 28 | -24 | -34 | 20 | 21
O=C(Cc1ccsc1)N1CCN(S(=O)(=O)c2ccccc2F)CC1 | 11 | -2 | 10 | · | 8 | 4
CN(C(=O)c1ccc(NC(=O)Cc2cccc(NC(=O)C3CCCN(S(=O)(=O)c4cccc([N+](=O)[O-])c4)C3)c2)cc1)C1CC1 (centres undefined) | · | 54* | 10 | · | · | ·
Cn1c(=NC(=O)c2cccc([N+](=O)[O-])c2)sc2ccccc21 | -8 | 57* | -2 | -1 | 47 | 12
Cc1ccccc1CSc1nnc(C)c(=O)n1N | 10 | -1 | 10 | 6 | 2 | -6
O=C(CSc1nnc(NC(=O)C2CC(=O)N(c3ccccc3)C2)s1)NCc1ccco1 (centres undefined) | -11 | -8 | 0 | · | -7 | -2
COc1ccc(-c2nnc(-c3ccc(N(C)C)cc3)o2)cc1 | 3 | 2 | -304 | 21 | 4 | -10
COc1ccc(-c2csc(NC(=O)C3CCN(c4ncnc5sc(C)c(C)c45)CC3)n2)cc1OC | -12 | 69* | -11 | · | 8 | -4
Fc1cccc(CN2CCN(c3nc4nonc4nc3NC3CC3)CC2)c1 | 22 | -5 | 14 | 10 | -7 | -3
CSC1=NC2(C[C@H]2c2ccccc2)C(=O)N1C (some centres undefined) | -15 | -2 | -1 | · | 4 | -4
CCOc1ccc(-c2cc(C(=O)N/N=C/c3cccnc3)c3ccccc3n2)cc1 | -24 | 74* | -436 | · | -5 | -8
O=C(NCC1CCCO1)c1ccc2c3n(nc2c1)-c1ccccc1CO3 (centres undefined) | 15 | 51* | -184 | 42 | -3 | 11
COc1ccc(C(O)c2ncc(-c3ccccc3F)[nH]2)cc1 (centres undefined) | · | 4 | 6 | · | · | ·
CN(C)c1ccc(C=NNc2ccccn2)c(Cl)c1 | · | 5 | -474 | · | · | ·
